The source of these data is PubChem BioAssay (NCATS).

Records with an inconclusive call do not appear. The source made the active and inactive calls. Calls follow the shape of the dose curve; as a rule, active = well fitted curve in the direction sought with a large enough effect; inconclusive = small, poorly fitted or top-dose-only effect, or another doubt; inactive = no such curve, though single readings can be large; an effect the other way counts as inactive or inconclusive.
Potency is read from the fitted curve at half-maximal effect.

The first test is described as follows: BET inhibitor-based combinations targeting novel dependencies in MECOM-rearranged (r) AML: MV-4-11 cell line (AID 2202233). Also: nearly all actives have a fitted effect of over 45% in size. The following applies: MV-4-11 AML viability, CellTiter-Glo luminescence, 48 h; series mostly up to 46 µM. The essentials:
(§1)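 First, 500 cells per well were seeded; next, drugs were pinned as 11-point doses; then plates sat 48 hr in the incubator; finally CellTiter-Glo was added and luminescence read, with AUC and Z-AUC computed.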
Background: Cellular ATP, detected with luciferase, serves as a proxy for viable cell number.
With `CN(C)CCOC(c1ccccc1)c1ccccc1`, the Potency entry is “inactive”.

With `O=C1c2c(O)ccc(O)c2C(=O)c2c(NCCNCCO)ccc(NCCNCCO)c21`, the Potency was 74.2 nM (active).

`NCCCC(N)(C(=O)O)C(F)F` (stereo unspecified): the Potency entry was “inactive”.

With `O=c1c(-c2ccc(O)cc2)coc2cc(O[C@@H]3O[C@H](CO)[C@@H](O)[C@H](O)[C@H]3O)ccc12`, the Potency was 20900 nM (active).

As for `COc1cc2c(c(OC)c1OC)-c1ccc(OC)c(=O)cc1[C@@H](NC(C)=O)CC2`, the Potency is 37.2 nM (active).

Regarding `N[C@@H](Cc1ccc(O)c(O)c1)C(=O)O`, the Potency result is “inactive”.

`CC(=O)[C@]1(O)Cc2c(O)c3c(c(O)c2[C@@H](O[C@H]2C[C@H](N)[C@H](O)[C@H](C)O2)C1)C(=O)c1ccccc1C3=O`: the Potency was 66.1 nM (active).

The next test in a line: BET inhibitor-based combinations targeting novel dependencies in MECOM-rearranged (r) AML: HNT-34 cell line (AID 2202234). Also: nearly all actives have a fitted effect of over 35% in size. The following applies: HNT-34 AML viability, CellTiter-Glo luminescence, 48 h; series mostly up to 46 µM. In short, it runs like this:
as §1
For the compound `CN(C)CCOC(c1ccccc1)c1ccccc1`, the Potency result is “inactive”.

Turning to `O=C1c2c(O)ccc(O)c2C(=O)c2c(NCCNCCO)ccc(NCCNCCO)c21`, the Potency was 132 nM (active).

As to `O=c1c(-c2ccc(O)cc2)coc2cc(O[C@@H]3O[C@H](CO)[C@@H](O)[C@H](O)[C@H]3O)ccc12`, the Potency result is “inactive”.

As to `CC(=O)[C@]1(O)Cc2c(O)c3c(c(O)c2[C@@H](O[C@H]2C[C@H](N)[C@H](O)[C@H](C)O2)C1)C(=O)c1ccccc1C3=O`, the Potency is 186 nM (active).

A further test is described as follows: BET inhibitor-based combinations targeting novel dependencies in MECOM-rearranged (r) AML: UCSD-AML1 cell line (AID 2202235). Also: nearly all actives have a fitted effect of over 40% in size. As to conditions: UCSD-AML1 AML cells viability, CellTiter-Glo, 48 h; series mostly up to 46 µM. In short, it runs like this: as §1
Regarding `CN(C)CCOC(c1ccccc1)c1ccccc1`, the Potency result was “inactive”.

`O=C1c2c(O)ccc(O)c2C(=O)c2c(NCCNCCO)ccc(NCCNCCO)c21`: the Potency is 148 nM (active).

Turning to `NCCCC(N)(C(=O)O)C(F)F` (stereo unspecified), the Potency result is “inactive”.

Consider `COc1cc2c(c(OC)c1OC)-c1ccc(OC)c(=O)cc1[C@@H](NC(C)=O)CC2`, for which the Potency is 41.7 nM (active).

Another test is described as follows: BET inhibitor-based combinations targeting novel dependencies in MECOM-rearranged (r) AML: AML-191 cell line (AID 2202236; also: nearly all actives have a fitted effect of over 35% in size). The following applies: AML-191 viability, CellTiter-Glo luminescence, 48 h; series mostly up to 46 µM. The essentials:
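Each compound was tested at eleven concentrations on cells seeded at 500/well. After two days' incubation, ATP-based luminescence reported viability; responses relative to DMSO and blank wells yielded AUC and cell-line-centred Z-AUC.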
Take `CN(C)CCOC(c1ccccc1)c1ccccc1`: the Potency entry is “inactive”.

On to `O=C1c2c(O)ccc(O)c2C(=O)c2c(NCCNCCO)ccc(NCCNCCO)c21`, for which the Potency is 372 nM (active).

`NCCCC(N)(C(=O)O)C(F)F` (stereo unspecified): the Potency result was “inactive”.

`COc1cc2c(c(OC)c1OC)-c1ccc(OC)c(=O)cc1[C@@H](NC(C)=O)CC2`: the Potency is 33.2 nM (active).

For `N[C@@H](Cc1ccc(O)c(O)c1)C(=O)O`, the Potency entry is “inactive”.

With `CC(=O)[C@]1(O)Cc2c(O)c3c(c(O)c2[C@@H](O[C@H]2C[C@H](N)[C@H](O)[C@H](C)O2)C1)C(=O)c1ccccc1C3=O`, the Potency was 186 nM (active).
